Results on 40 compounds are retold here after PubChem BioAssay (NCATS).

A number with no mark means an inactive call. How the calls were made is not given here. Some results are limits rather than exact numbers.
Potency means the concentration at half of the fitted maximal effect.

For the experiment, the system named is HIV-1 nucleocapsid protein NCp7 (binding to TG oligonucleotide). In words: HIV Nucleocapsid (AID 346).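 Further: potency is for inhibitors that block NC binding and lower polarization.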 To be noted: HIV-1 NC / fluorescein-TGTGTGTG probe, fluorescence polarization. In a few lines:
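NCp7 100 nM + fluorescein TG4xF 10 nM; Hepes pH 7.5/250mM NaCl/1uM ZnCl2/0.004% PEG 20000; 1 hr RT; FP, 45 s exposure; oligo-only wells as negative control.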
Background: Polarisation of emitted light reports the rotation of a fluorescent probe.
As to `O=C(Nc1cccc(F)c1)N1CCCC2(CCNCC2)C1`, the Potency was greater than 4 µM.
The same measure for `O=C(c1csnn1)N1CCC2(CC1)CCN(c1ncccn1)CC2`: greater than 20 µM.
As for `COc1ccc2[nH]cc(CCNc3nc(-c4ccccc4CN(C)C)nc4ccccc34)c2c1`, the Potency is greater than 20 µM.
Take `c1cncc(-c2nccc(-n3ccnc3)n2)c1`: the Potency is greater than 20 µM.
`Cc1ccccc1-c1ccc2ncnc(N3CCN(C)CC3)c2c1`: the Potency is greater than 20 µM.
On to `COc1ccccc1CN1CCCC2(CCN(C(C)=O)CC2)C1`, for which the Potency was greater than 20 µM.
As to `CS(=O)(=O)N1CCC[C@@]2(CCN(Cc3ccccc3)C2)C1`, the Potency was greater than 20 µM.
For the compound `CN1CCN(c2ncc3ncc(=O)n(Cc4cccs4)c3n2)CC1`, the Potency is greater than 20 µM.
As for `COc1ccc(-c2nc3cnc(OC)nc3n(Cc3cccs3)c2=O)cc1`, the Potency was greater than 20 µM.
For `COc1ccc(NC(=O)N2CCC3(CC2)CCN(S(C)(=O)=O)CC3)cc1`, the Potency was greater than 20 µM.
`Cn1cccc1C(=O)N1CCC2(CCCN(Cc3ccc(C#N)cc3)C2)CC1`: the Potency is greater than 20 µM.
`O=C(c1cnccn1)N1CCC2(CCCN(c3ccncc3)C2)CC1`: the Potency is greater than 20 µM.
Regarding `CN(C)c1ncnc2ccc(-c3ccccc3C(F)(F)F)cc12`, the Potency was greater than 20 µM.
Next, `COCCn1c(=O)c(C)nc2cncnc21`: greater than 20 µM; `CN(C)C(=O)c1ccc(-c2ccc3ncnc(N4CCNCC4)c3c2)cc1`: greater than 20 µM; `Cc1cccc(CNc2ncncc2-c2ccc3c(c2)OCO3)c1`: greater than 20 µM.
As for `COC(=O)N1CCC2(CCN(C(=O)Nc3cccc(C#N)c3)CC2)CC1`, the Potency is greater than 20 µM.
For the compound `Cc1cnc(CNc2ncncc2-c2c(C)noc2C)cn1`, the Potency was greater than 20 µM.
Turning to `CN(C)C(=O)c1ccc(-c2nc(Nc3ccc(F)cc3)c3ccccc3n2)cc1`, the Potency is greater than 20 µM.
`CC(C)NC(=O)N1CC[C@@]2(CCCN(C(=O)Oc3ccccc3)C2)C1`: the Potency is greater than 20 µM.
For `COc1ccccc1CCn1c(=O)c(-c2ccc(F)c(F)c2)nc2cncnc21`, the Potency was greater than 20 µM.
Next, `COc1cccc(Cn2c(=O)c(-c3ccccc3)nc3cnc(N4CCN(C)CC4)nc32)c1`: greater than 20 µM; `O=c1c(-c2cccs2)nc2cnc(N3CCOCC3)nc2n1-c1ccccc1`: greater than 20 µM.
Turning to `CCNc1ncc2nc(-c3ccccc3)c(=O)n(Cc3ccc(F)cc3)c2n1`, the Potency is greater than 20 µM.
The same measure for `COc1cccc(Cn2c(=O)c(-c3ccc(F)cc3)nc3cnc(N4CCOCC4)nc32)c1`: greater than 20 µM.
Take `CCNc1ncc2nc(-c3ccccc3)c(=O)n(CCc3ccccc3)c2n1`: the Potency is greater than 4 µM.
Regarding `COCC(=O)N1CCC2(CCCN(C(c3ccccc3)c3ccccc3)C2)CC1`, the Potency is greater than 20 µM.
In the case of `Cn1cccc1C(=O)N1CCC2(CC1)CCN(c1ccc(-c3ccccc3)cc1)CC2`, the Potency was greater than 20 µM.
Turning to `O=C(c1csnn1)N1CCC2(CC1)CCN(c1ccccc1)CC2`, the Potency was greater than 20 µM.
Take `Cc1noc(C)c1-c1cncnc1NCc1cccnc1`: the Potency is greater than 20 µM.
As for `COc1ccc(C(=O)N2CCC3(CC2)CN(c2cccc(-c4ccccc4)c2)C3)cc1`, the Potency is greater than 20 µM.
On to `COc1ccc(Oc2ncc3nc(C)c(=O)n(Cc4ccc(F)cc4)c3n2)cc1`, for which the Potency is greater than 20 µM.
Next, `CC(C)NC(=O)N1CC[C@@]2(CCCN(S(=O)(=O)c3ccccc3)C2)C1`: greater than 20 µM; `CC(C)CN1CC2(CCN(C(=O)c3ccco3)CC2)C1`: greater than 20 µM; `COc1ccccc1-c1nccc(NC2CCNCC2)n1`: greater than 20 µM.
Next, `Cn1cc(-c2nc3cnc(OCc4ccccc4)nc3n(CCC#N)c2=O)c2ccccc21`: greater than 20 µM; `COc1ccc(-n2c(=O)cnc3cnc(Nc4ccccc4)nc32)cc1`: greater than 4 µM.
On to `COc1ccc(-c2nc3cnc(OCc4ccccc4)nc3n(CCC#N)c2=O)cc1`, for which the Potency is greater than 20 µM.
For the compound `COCC(=O)N1CCC2(CC1)CN(c1ccccn1)C2`, the Potency was greater than 20 µM.
On to `Cc1nc2cnc(OCc3ccccc3)nc2n(Cc2ccc(F)cc2)c1=O`, for which the Potency is greater than 20 µM.
